UHRF1 MBD2 ctr = UHRF1 methyl-DNA binding inhibition; UHRF1 binding to methylated oligo, TR-FRET; inhibition, % at 4.4 µM; 370,000 compounds, 0.75% hits;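 also: UHRF1 SRA domain binding a hemimethylated CpG hairpin DNA probe; 0% = median of test compound wells and 100% = reference inhibitor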
PRMT1 inh = PRMT1 (human) inhibition, primary screen; inhibition, % at 2.79 µM; 370,000 compounds, 1.3% hits; Q99873; recombinant PRMT1, activity-based probe fluorescence polarization;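 active = inhibition above about 21% made by adding two undisclosed values, limit read from the data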
MBD2 DNA inh = inhibitors of human MBD2 binding to methylated oligonucleotide; Q9UBB5; TR-FRET; inhibition, % at 4.4 µM; 370,000 compounds, 0.31% hits; in the data active = inhibition above about 13%
Target sequence (Q9UBB5 whole entry, looked up): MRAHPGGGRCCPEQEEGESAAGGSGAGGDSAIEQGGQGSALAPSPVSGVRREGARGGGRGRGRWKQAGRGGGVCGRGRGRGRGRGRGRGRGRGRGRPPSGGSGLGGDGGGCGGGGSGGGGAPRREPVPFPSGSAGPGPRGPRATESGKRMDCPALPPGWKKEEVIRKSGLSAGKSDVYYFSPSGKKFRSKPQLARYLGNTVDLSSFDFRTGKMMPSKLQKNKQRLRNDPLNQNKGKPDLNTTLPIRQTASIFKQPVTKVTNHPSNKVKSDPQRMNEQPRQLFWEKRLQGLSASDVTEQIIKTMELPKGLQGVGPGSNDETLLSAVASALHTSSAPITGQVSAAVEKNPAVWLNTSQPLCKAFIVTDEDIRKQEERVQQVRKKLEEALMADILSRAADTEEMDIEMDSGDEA
PfG6PD inh = PfG6PD (Plasmodium falciparum) enzyme inhibition; PfGluPho enzyme, NADPH resazurin-diaphorase fluorescence; inhibition, % at 20 µM; 350,000 compounds, 0.78% hits; AID 504690;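 active = inhibition reaching at least a set limit at 20 µM in the primary screen, cut at about 59% in these data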;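 also: 0% = DMSO wells with substrate and 100% = DMSO wells lacking glucose-6-phosphate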
PfM18AAP inh = PfM18AAP enzyme inhibition; inhibition, % at 7.35 µM; recombinant PfM18AAP, H-Glu-NHMec fluorogenic cleavage; 290,000 compounds, 1.2% hits;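 active = inhibition above the campaign mean inhibition over all tested compounds plus 3 SD, cut at about 28% in these data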;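 also: 0% = plate median of test compound wells and 100% = 2 mM ZnCl2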
UHRF1 DNA bind = inhibits human UHRF1 binding to methylated oligonucleotide, MBD2 counter-screen. shares compounds with MBD2 DNA inh. TR-FRET. inhibition, % at 4.4 µM. 1,000 compounds, 25% hits. AID 720530;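 also: UHRF1 SRA domain binding a labeled hemimethylated CpG hairpin DNA; 0% = vehicle only and 100% = reference inhibitor with vehicle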
MBD2 confirm = confirmation of human MBD2-DBD methylated oligonucleotide binding inhibitors. TR-FRET MBD2-DBD binding to methylated oligonucleotide. shares compounds with MBD2 DNA inh. 1,000 compounds, 26% hits. inhibition, % at 4.4 µM; in the data active = inhibition above about 14%
* = called active by the depositor; . = no result given. A selection: hits, their analogues and other compounds. The true share with any hit is near 3.3%. Rule as the data show it, unless noted: active = inhibition above about 21%; inactive = the rest.

SMILES | UHRF1 MBD2 ctr | PRMT1 inh | MBD2 DNA inh | PfG6PD inh | PfM18AAP inh | UHRF1 DNA bind | MBD2 confirm
Cc1cc(C(F)(F)F)cc(NNC(=O)NC(=O)c2ccc(Cl)cc2)n1 | -2 | -3 | 0 | 11 | 2 | . | .
CCCc1nc2ccc(Cl)cn2c1Cc1ccccc1 | 23* | 7 | 18* | . | . | 10 | 5
Cc1ccc(-c2nn(-c3ccccc3)cc2C(=O)O)o1 | . | . | . | . | 11 | . | .
COc1ccc(C2C(C(=O)c3cccs3)=C(O)C(=O)N2c2nnc(C)s2)cc1OC (stereo not drawn) | . | . | . | -13 | 1 | . | .
COc1ccc(Cc2c(C3CCCCC3)nc3ccc(C)cn23)c(C)c1 | 25* | 2 | 18* | . | . | 5 | 6
COc1ccc(C[C@](C)(N)C(=O)O)cc1OC | 1 | 19 | 0 | 29 | . | . | .
Cc1ccc2sc(N(CCCN(C)C)C(=O)c3ccc(S(=O)(=O)N(C)Cc4ccccc4)cc3)nc2c1C | 0 | -1 | 56* | 4 | . | 3 | 1
CN1C(=O)C(=O)N2C(=C[C@]3(c4c[nH]c5ccccc45)c4ccccc4N[C@H]23)C1=O | 2 | 7 | -1 | . | . | . | .
O=C(O)c1cccc(Sc2cc(Cl)ccc2C(=O)O)c1 | 20 | 4 | 13* | 4 | . | 6 | 9
C/C(=N/NC(=O)CSc1nnc(SCc2ccc(C)cc2)s1)c1cccc(O)c1 | 0 | 3 | 0 | . | . | . | .
COc1ccc(S[C@]2(C(=O)N3CCCC3)CC(=O)N(C(=O)CCc3ccccc3)[C@@H]2c2ccc(OC)cc2)cc1 | 1 | 10 | 5 | . | . | . | .
O=C(COC(=O)c1cc2c(s1)CCC2)Nc1ccc(F)cc1 | 28* | 6 | 15* | -10 | -2 | 32* | 19*
CC1CCN(C(=O)C2COc3ccccc3O2)CC1 (stereo not drawn) | 0 | 10 | -1 | -1 | . | . | .
COc1ccccc1CNC(=O)C[C@H]1CC[C@H]2[C@H](COc3ccc(NS(=O)(=O)c4ccc(C)cc4)cc3C(=O)N2C)O1 | 1 | -2 | 18* | . | . | 5 | 6
CCOC(=O)[C@@H]1CSCCS(=O)(=O)N1C(=O)[C@H](C)NC(=O)OC(C)(C)C | 16 | -2 | -3 | . | . | . | .
Cc1ccc2sc(N(CCCN(C)C)C(=O)c3ccc(S(=O)(=O)N(C)C)cc3)nc2c1C | 5 | 4 | 4 | 5 | 3 | . | .
COc1ccccc1/C=C1/C(=O)N(c2ccccc2)N=C1C | 16 | 4 | 18* | -16 | 14 | 6 | -1
CCNc1ccc(Br)cc(C(=O)/C=C/c2ccc(Cl)cc2)c1=O | . | . | . | 58 | 12 | . | .
C[C@H](NS(=O)(=O)c1ccccc1F)C(=O)OCC(=O)N1CCc2ccccc21 | -1 | -2 | 17* | -11 | 6 | 7 | 2
Cn1c(SCC(=O)N/N=C/c2ccncc2)nc2ccccc21 | 0 | -2 | -4 | 12 | 7 | . | .
C=CCN1C(=O)[C@@H](CC(=O)N2CCSCC2)[C@]2(C(=O)OC)CCCCC=C12 | 4 | -1 | -2 | . | . | . | .
Cc1ccc(-n2nc(C)cc2NC(=O)c2ccc(C)s2)cc1 | -2 | 0 | 34* | 5 | -2 | 5 | 6
C=CCN(CC=C)Cc1c(O)ccc2c1oc(=O)c1ccccc12 | 16 | 4 | 13* | 30 | 20 | -1 | 12
O=C(NCc1ccncc1)C1CCC(=O)N(CCc2ccc(Cl)cc2)C1 (stereo not drawn) | 49* | 4 | 24* | 14 | -20 | 6 | 2
Cc1ccc(S(=O)(=O)NC(=O)Nc2cccc(S(=O)(=O)N(C)C)c2)cc1 | 2 | 5 | 56* | 9 | . | 6 | 2
SMILES | UHRF1 MBD2 ctr | PRMT1 inh | MBD2 DNA inh | PfG6PD inh | PfM18AAP inh | UHRF1 DNA bind | MBD2 confirm
COc1ccc(COC(=O)C2CCN(S(=O)(=O)c3ccc(C)cc3)CC2)cc1 | 3 | 1 | -1 | 10 | . | . | .
CN(C)CCNC(=O)c1cccc2[nH]c(-c3ccncc3)nc12 | 11 | 0 | 13* | 2 | . | 16 | 20*
O=C(O)Cc1ccc(-n2cccc2)cc1 | 30* | 2 | 14* | -12 | 7 | 57* | 28*
CCCCn1c(N)c(N(CCC(C)C)C(=O)c2cc(Cl)nc3ccccc23)c(=O)[nH]c1=O | 1 | -4 | -1 | -2 | . | . | .
Cc1ccc(C)n1/N=C1/NC(=O)CS1 | 76* | 9 | 39* | 11 | 8 | 48* | 17*
C=CCN=C1NC(c2ccc(C(F)(F)F)cc2)C(C(=O)OC)=C(C)N1Cc1ccccc1C(F)(F)F (stereo not drawn) | 0 | 2 | 6 | . | . | . | .
CC(C)(C)S(=O)N1Cc2cc(CO)cc(-c3ccccc3)c2[C@@H]1CCO (stereo partly drawn) | -3 | 2 | 4 | 13 | . | . | .
O=C1Nc2ccccc2/C1=C/c1ccccc1Cl | 1 | -2 | 2 | 29 | 13 | . | .
COCOc1cccc(CN2CCC(C)(Oc3ccc(C(C)=O)cc3)C2)c1 (stereo not drawn) | 1 | -1 | 2 | . | . | . | .
CCOc1ccc(NC(=O)CN(C)C(=O)c2cc3c(s2)CCC3)cc1OCC | 27* | 5 | 17* | 13 | . | 24* | 20*
CC(C)C[C@@H]1COc2cc(F)ccc2S(=O)(=O)N1 | 1 | 4 | -3 | . | . | . | .
COc1ccc(Br)cc1CNC(=O)C1CCN(c2nnc(N3CCCC3=O)s2)CC1 | 2 | -4 | 2 | -6 | -5 | . | .
COc1ccc(N2CCN(C(=O)c3ccc(CS(=O)c4cccc(C)c4)o3)CC2)cc1 (stereo not drawn) | 23* | 5 | 14* | 11 | -1 | 5 | 4
Cc1cc(NC(=O)Cc2cccs2)no1 | 29* | 7 | 16* | 0 | -3 | 25* | 19*
Cc1ccc(-n2c(SCC(=O)c3ccccc3Br)nnc2-c2ccncc2)cc1 | 0 | 6 | 6 | . | . | . | .
CC1=C(C(=O)N(C)C)CC(CC(=O)NC(c2ccccc2)c2ccccc2)C(=O)N1Cc1ccc(F)cc1 (stereo not drawn) | 24* | 6 | 14* | 16 | . | 11 | 3
COCCCNC(=O)C[C@H]1C[C@@]2(C(=O)OC)C(=C[C@H](C(C)C)O[C@@H]2C2CC2)N(Cc2ccc3c(c2)OCO3)C1=O | -4 | -4 | -3 | . | . | . | .
O=C(O)C(=O)Nc1ncn[nH]1 | 1 | -1 | 6 | 12 | . | . | .
CC(C)(C)OC(=O)N1CCC2CCN(S(=O)(=O)c3ccccc3)CC21 (stereo not drawn) | 2 | 1 | 1 | . | . | . | .
CCOC(=O)C1CCN(CC(=O)Nc2c(C(=O)OC)[nH]c3cccc(Cl)c23)CC1 | -1 | 2 | 14* | 5 | -6 | 3 | 6
